Laboratory results as given in the supplement of paper PMC11732987, “Enantioselective OTUD7B fragment discovery through chemoproteomics screening and high-throughput optimisation” (Communications Chemistry, 2025).

How the values were obtained:
Assay in all cases: log2 ratio of Biotin-Ahx-Ub-VS probe labelling (fragment/DMSO); higher = less target engagement (more negative = stronger competition), active = hit call of the paper (q ≤ 0.05, log2 ratio ≤ -1)
Conditions in all cases: compound concentration: 200 uM; treatment time: 3 h
USP9X = USP9X (UniProt Q93008)
USP9X, sequence (Q93008 whole entry, the tested form may be a part): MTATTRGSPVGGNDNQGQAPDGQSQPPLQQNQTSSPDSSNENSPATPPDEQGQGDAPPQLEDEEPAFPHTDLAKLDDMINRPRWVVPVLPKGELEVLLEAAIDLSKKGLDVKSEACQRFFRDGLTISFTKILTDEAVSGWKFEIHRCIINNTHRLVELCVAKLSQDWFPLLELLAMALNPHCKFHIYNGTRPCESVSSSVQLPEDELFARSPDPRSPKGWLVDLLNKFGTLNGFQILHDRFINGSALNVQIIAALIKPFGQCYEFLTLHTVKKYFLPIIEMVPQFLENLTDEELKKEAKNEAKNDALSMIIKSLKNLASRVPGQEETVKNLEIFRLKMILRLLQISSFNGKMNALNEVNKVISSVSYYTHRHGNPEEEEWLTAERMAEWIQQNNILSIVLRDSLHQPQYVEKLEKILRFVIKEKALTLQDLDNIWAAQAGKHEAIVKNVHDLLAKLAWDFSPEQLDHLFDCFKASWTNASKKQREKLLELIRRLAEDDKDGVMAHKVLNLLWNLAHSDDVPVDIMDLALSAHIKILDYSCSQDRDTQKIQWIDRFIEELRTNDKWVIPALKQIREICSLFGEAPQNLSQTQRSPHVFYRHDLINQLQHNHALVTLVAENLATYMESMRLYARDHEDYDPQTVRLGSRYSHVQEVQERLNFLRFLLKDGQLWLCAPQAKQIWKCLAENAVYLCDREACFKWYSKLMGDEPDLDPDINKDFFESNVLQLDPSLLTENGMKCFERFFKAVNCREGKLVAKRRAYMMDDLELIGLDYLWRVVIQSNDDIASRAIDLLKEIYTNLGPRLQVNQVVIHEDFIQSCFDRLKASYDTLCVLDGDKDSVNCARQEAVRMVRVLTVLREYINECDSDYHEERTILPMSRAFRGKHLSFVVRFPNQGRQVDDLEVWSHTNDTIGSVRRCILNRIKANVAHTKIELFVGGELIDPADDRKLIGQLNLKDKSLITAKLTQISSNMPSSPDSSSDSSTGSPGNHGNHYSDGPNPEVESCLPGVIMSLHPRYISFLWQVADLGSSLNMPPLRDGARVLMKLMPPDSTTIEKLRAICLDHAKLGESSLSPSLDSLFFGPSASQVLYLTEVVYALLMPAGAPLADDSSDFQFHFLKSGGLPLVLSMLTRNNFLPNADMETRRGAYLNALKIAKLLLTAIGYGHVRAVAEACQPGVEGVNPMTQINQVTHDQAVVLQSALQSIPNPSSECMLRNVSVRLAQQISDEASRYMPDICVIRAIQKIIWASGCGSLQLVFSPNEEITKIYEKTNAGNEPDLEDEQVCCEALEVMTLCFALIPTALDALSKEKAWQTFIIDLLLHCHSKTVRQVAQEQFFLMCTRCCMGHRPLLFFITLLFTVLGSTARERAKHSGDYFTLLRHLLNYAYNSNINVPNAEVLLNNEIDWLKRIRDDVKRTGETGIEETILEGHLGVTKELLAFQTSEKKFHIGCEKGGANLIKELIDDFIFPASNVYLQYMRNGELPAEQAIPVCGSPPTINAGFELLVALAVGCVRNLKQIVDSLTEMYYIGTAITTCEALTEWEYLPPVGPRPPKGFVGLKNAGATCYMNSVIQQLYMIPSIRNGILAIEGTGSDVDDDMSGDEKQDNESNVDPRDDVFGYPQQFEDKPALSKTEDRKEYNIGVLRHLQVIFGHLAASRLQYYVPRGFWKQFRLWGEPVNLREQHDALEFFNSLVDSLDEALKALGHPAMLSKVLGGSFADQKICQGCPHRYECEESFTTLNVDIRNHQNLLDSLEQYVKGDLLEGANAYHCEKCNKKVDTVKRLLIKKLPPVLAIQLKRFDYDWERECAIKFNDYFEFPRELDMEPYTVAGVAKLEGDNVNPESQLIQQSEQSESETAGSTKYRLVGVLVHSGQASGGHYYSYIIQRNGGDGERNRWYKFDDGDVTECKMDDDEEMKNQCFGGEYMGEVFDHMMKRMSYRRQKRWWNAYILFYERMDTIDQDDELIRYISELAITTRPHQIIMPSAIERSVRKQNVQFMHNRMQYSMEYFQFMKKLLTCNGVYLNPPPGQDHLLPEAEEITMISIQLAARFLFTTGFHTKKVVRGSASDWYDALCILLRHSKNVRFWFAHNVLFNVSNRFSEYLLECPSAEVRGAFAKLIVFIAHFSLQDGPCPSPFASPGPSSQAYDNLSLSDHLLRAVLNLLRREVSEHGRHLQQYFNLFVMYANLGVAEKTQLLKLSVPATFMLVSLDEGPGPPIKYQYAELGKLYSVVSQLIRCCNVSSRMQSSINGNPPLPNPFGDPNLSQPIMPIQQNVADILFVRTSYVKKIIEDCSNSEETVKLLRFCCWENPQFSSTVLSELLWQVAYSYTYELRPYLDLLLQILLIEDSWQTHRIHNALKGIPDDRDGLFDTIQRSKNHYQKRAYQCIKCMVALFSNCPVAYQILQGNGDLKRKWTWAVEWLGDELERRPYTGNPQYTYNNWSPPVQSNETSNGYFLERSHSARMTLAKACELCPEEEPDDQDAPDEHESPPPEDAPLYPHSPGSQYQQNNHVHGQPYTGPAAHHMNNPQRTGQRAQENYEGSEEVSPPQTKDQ
Summary of the method: (§1)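 HEK293T lysate in Tris/CHAPS/IGEPAL buffer with protease inhibitors (495 µg per sample) was given fragment at 200 µM or vehicle for 3 h, in triplicate. It then received Biotin-Ahx-Ub-VS at 0.5 µM final for 1 h. Labelled DUBs were NeutrAvidin-enriched, digested with LysC and trypsin, and run by diaPASEF LC-MS/MS. Values are average log2 fragment/vehicle ratios by unpaired t-test on global-median-normalised Spectronaut quantities of proteins with ≥2 unique peptides.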

UniProt O00487 = molecular target: UniProt O00487
UniProt O00487, sequence (O00487 whole entry): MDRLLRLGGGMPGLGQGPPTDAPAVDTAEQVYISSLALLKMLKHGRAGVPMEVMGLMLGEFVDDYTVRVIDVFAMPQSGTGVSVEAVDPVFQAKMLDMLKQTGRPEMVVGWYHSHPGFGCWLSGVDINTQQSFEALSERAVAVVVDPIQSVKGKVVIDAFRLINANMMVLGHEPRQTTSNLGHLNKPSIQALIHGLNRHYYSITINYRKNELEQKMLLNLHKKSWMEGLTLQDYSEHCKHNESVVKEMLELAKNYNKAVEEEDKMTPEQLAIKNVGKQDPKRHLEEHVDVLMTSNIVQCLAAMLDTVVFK
Summary of the method: as §1

UniProt O00507 = molecular target: UniProt O00507
Summary of the method: as §1

UniProt P51784 = molecular target: UniProt P51784
UniProt P51784, sequence (P51784 whole entry): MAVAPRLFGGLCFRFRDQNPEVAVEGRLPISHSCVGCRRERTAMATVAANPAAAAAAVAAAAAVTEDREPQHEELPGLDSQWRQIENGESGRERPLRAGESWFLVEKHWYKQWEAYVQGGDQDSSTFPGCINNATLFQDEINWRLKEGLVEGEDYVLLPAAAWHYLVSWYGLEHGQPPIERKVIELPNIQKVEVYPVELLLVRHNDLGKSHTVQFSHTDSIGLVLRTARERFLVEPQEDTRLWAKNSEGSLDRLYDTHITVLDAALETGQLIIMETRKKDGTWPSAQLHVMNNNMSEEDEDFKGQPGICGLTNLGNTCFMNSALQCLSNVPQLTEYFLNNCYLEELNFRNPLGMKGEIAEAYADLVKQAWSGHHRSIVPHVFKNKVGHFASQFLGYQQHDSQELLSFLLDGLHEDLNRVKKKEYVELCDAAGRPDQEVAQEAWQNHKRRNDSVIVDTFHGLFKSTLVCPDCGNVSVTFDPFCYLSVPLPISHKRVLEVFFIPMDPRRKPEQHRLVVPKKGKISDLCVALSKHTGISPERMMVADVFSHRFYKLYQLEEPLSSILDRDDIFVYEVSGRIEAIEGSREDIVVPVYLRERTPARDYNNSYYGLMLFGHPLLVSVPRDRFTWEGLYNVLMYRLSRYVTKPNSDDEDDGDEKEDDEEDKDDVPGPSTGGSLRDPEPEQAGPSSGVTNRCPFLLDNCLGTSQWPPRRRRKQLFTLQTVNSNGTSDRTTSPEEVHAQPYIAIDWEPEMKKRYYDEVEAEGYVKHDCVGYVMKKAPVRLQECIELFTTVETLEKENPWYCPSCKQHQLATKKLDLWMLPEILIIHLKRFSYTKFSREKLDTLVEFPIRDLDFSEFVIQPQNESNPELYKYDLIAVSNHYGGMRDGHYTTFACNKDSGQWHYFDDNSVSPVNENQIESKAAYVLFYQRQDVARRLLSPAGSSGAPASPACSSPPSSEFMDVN
Summary of the method: as §1

UniProt Q5T2D3 = molecular target: T1, UniProt Q5T2D3
T1 sequence (whole entry): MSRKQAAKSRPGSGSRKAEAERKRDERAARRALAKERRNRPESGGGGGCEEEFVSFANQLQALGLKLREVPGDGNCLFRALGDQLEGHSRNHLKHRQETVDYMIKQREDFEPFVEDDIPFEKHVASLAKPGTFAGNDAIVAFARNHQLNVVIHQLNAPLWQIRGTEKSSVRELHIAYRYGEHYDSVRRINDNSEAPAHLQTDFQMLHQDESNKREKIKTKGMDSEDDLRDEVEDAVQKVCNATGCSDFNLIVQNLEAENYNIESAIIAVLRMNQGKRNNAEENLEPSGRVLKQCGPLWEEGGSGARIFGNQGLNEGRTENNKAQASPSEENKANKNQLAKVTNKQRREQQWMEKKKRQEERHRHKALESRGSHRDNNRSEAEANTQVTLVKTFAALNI
Summary of the method: as §1

UniProt Q8TE49 = molecular target: T2, UniProt Q8TE49
T2 sequence (whole entry): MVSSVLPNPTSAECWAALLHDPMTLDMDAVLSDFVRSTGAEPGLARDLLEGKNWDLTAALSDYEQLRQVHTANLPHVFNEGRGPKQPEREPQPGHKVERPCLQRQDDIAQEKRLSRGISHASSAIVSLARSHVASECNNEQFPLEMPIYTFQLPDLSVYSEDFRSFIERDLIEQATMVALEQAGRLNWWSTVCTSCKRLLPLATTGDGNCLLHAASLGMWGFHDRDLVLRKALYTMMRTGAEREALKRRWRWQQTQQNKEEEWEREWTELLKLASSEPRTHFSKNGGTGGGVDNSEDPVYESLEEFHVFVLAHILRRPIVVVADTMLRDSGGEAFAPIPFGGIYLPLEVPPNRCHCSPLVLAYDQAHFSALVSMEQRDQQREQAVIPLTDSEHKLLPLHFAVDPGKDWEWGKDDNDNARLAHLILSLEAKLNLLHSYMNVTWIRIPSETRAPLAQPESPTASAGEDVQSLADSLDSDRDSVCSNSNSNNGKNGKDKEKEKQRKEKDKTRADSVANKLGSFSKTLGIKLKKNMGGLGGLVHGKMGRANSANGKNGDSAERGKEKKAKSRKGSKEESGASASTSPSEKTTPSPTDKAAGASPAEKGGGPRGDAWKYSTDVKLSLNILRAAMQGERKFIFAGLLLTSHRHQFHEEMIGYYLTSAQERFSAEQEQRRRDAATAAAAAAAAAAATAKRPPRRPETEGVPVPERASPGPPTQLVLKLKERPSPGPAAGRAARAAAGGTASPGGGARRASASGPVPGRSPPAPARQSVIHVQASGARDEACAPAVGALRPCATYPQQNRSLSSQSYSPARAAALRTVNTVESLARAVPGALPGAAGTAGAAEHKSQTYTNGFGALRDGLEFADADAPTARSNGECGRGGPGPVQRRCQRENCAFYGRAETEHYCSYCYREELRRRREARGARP
Summary of the method: as §1

UniProt Q9P2H5 = molecular target: T3, UniProt Q9P2H5
T3 sequence (whole entry): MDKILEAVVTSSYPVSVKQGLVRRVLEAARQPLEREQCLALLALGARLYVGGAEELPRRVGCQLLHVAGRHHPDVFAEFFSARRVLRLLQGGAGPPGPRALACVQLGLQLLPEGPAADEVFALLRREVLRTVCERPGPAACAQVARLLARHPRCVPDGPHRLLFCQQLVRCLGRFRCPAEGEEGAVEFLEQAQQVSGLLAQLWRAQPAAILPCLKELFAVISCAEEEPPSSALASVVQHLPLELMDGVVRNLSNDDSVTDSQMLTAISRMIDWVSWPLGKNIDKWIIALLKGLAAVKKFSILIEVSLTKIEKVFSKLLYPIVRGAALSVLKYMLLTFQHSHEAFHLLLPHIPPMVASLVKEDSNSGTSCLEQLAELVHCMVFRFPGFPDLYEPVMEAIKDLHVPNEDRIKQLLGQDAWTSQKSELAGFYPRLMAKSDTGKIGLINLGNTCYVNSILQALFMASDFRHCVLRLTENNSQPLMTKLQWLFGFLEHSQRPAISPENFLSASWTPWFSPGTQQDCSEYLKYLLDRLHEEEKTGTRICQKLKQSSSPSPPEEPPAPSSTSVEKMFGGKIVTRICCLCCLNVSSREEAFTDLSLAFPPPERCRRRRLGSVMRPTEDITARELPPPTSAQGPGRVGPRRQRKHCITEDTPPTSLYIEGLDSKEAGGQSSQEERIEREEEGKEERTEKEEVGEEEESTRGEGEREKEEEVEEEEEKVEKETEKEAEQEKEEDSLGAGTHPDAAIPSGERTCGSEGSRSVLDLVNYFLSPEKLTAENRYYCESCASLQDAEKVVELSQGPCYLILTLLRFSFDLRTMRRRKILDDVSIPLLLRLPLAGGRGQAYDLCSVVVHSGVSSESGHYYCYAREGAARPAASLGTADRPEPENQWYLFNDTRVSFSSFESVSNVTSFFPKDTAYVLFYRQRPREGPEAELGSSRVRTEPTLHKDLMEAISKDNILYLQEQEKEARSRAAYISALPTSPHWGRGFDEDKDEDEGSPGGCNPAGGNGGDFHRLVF
Summary of the method: as §1

UniProt Q9UGI0 = molecular target: T4, UniProt Q9UGI0
T4 sequence (whole entry): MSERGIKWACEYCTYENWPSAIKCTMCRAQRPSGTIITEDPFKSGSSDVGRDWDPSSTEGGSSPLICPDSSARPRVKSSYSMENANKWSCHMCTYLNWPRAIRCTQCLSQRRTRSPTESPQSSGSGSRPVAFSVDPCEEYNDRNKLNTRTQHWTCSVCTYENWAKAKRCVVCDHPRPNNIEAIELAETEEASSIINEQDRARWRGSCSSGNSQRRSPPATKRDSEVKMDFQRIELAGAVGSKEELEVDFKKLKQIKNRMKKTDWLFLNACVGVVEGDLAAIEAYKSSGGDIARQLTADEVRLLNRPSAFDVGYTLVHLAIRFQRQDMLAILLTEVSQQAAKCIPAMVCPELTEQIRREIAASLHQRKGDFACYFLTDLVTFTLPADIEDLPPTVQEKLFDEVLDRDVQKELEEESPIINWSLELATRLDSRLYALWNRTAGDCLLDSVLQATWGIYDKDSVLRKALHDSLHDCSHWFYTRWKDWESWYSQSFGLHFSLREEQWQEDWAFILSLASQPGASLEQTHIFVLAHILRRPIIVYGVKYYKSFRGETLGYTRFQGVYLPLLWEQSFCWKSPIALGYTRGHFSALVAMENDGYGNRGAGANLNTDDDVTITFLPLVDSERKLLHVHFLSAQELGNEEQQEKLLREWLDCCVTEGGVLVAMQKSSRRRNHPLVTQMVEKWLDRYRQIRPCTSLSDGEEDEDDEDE
Summary of the method: as §1

YOD1 = molecular target: T5, YOD1 (UniProt Q5VVQ6)
T5 sequence (whole entry): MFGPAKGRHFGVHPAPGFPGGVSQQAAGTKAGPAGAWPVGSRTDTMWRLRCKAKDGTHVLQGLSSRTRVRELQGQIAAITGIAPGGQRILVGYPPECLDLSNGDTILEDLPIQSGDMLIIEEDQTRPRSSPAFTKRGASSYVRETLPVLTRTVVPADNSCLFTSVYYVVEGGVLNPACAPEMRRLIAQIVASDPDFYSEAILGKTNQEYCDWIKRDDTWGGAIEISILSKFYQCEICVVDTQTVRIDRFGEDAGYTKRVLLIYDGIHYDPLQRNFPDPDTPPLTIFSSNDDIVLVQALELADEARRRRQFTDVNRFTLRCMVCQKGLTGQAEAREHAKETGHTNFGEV
Summary of the method: as §1

Measured: log2 ratio of Biotin-Ahx-Ub-VS probe labelling

Cl.Cn1cnc2cc(CNC(=O)CCl)ccc21
inactive: USP9X -0.0792 | UniProt O00487 -0.00543 | UniProt O00507 0.245 | UniProt P51784 -0.209 | UniProt Q5T2D3 -0.0728 | UniProt Q8TE49 -0.354 | UniProt Q9P2H5 -0.126 | UniProt Q9UGI0 -0.308 | YOD1 0.0476
